GRK2 inh: compounds blocking aptamer binding on GRK2 – biochemical, human GRK2, bead flow cytometry, HTS, primary screen; Beta-adrenergic receptor kinase 1 (Homo sapiens), P25098; FAM-aptamer displacement from GRK2; inhibition of aptamer binding, % at 10 µM; hit rate 0.59% among 330,000; AID 488847, 2010;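 active means inhibition of aptamer binding above 40%, roughly 3 SD of noise, on plates passing a quality check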;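 further: median bead fluorescence of bound FAM aptamer so fluorescent compounds give negative values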
MEKK3 PB1 HTS: modulators of MEKK3-MEK5 PB1 binding, primary screen, biochemical, wildtype MEKK3, multiplex bead flow cytometry, Alexa488-MEK5; bead-based flow cytometry, Alexa488-MEK5 binding to MEKK3; actives lie on both sides; 0 = blocked by unlabeled MEK5, 100 = vehicle; hit rate 1.4% among 290,000; Mitogen-activated protein kinase kinase kinase 3 (Homo sapiens), Q99759; AID 1529, 2009; binding response (% of control), % at 10 µM;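 active means binding response more than 3 SD above or below the average of its plate-row segment, actives on both sides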;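 further: Alexa488 bead fluorescence after subtracting the streptavidin-only scavenger bead signal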
MEKK2wt PB1 HTS: modulators of MEK5 binding to wildtype MEKK2, primary screen, biochemical, multiplex bead flow cytometry, Alexa488-MEK5; Mitogen-activated protein kinase kinase kinase 2 (Homo sapiens), Q9Y2U5; Alexa488-MEK5 binding to MEKK2 WT; actives lie on both sides; binding response (% of control), % at 10 µM; hit rate 1.1% among 290,000; in the data active means binding response below about 67% or above about 130%
MEKK2 mut-MEK5: MEK5 binding signal on mutant MEKK2 PB1, primary screen, biochemical, multiplex bead flow cytometry, Alexa488-MEK5 | Alexa488-MEK5 binding to MEKK2 mutant | percent response, % at 10 µM | hit rate 0.35% among 290,000; in the data active means percent response above about 24%, passing the limit was not always enough
B2AR ag: beta2AR agonists driving receptor internalization, primary screen, cell-based, FAP fluorogen, flow cytometry; Beta-2 adrenergic receptor (Homo sapiens), P07550; Am2.2-beta2AR cells; response, % (test concentration not listed); hit rate 0.43% among 340,000; AID 504454, 2011;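 active means response above a set limit, near 3 SD of response in nonfluorescent compounds, cut at about 42% in these data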
Target sequence (P07550 whole entry, looked up): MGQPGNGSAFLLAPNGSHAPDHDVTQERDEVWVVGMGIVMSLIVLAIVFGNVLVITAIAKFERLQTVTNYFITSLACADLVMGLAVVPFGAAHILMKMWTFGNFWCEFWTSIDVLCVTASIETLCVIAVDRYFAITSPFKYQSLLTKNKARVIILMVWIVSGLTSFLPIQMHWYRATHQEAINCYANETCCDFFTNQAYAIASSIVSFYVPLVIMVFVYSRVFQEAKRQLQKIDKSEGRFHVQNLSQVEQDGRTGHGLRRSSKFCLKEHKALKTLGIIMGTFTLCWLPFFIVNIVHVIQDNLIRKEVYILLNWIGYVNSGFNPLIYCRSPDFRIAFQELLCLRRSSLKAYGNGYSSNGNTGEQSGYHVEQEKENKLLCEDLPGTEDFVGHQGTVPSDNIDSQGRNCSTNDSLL
GRK2 inh confirm: GRK2 aptamer-displacing inhibitors, retest, confirmation, biochemical, cherry pick 1, bead flow cytometry; shares compounds with GRK2 inh; bead-bound GRK2, FAM-aptamer displacement; aptamer displacement, % at 10 µM; hit rate 4% among 2,000;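 active means aptamer displacement above 40%, near three times the noise of non-fluorescent compounds, on plates passing quality checks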;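 further: negative values mostly reflect intrinsic compound fluorescence rather than true enhancement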
FAM quench CP1: quenches fluorescent RNA aptamer, GRK2 hit artifact | Carboxyfluorescein RNA aptamer on beads, flow cytometry quenching; hits give low values | 2,000 tested, under 10 active | shares compounds with GRK2 inh | AID 504580 | fluorescence response (% of DMSO), % at 10 µM;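 active means compounds that quench the bead-bound fluorescent RNA probe, cutting fluorescence to under half of the solvent control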;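 further: counterscreen run without GRK2 so only probe quenching by compound is measured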
GRK2 confirm 2: GRK2 aptamer-displacing inhibitors, hit retest, confirmation, biochemical, cherry pick 2, bead flow cytometry. shares compounds with GRK2 inh. bead-bound GRK2, FAM-aptamer displacement. 360 tested, under 10 active. inhibition of aptamer binding, % at 10 µM;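 active means inhibition of aptamer binding above 40%, about triple the noise seen with nonglowing compounds, on plates passing quality control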;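 further: negative values mostly come from compounds that fluoresce themselves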
FAM quench SP: counter-screen for GRK2 binding hits: quenchers of fluorescent RNA aptamer; shares compounds with GRK2 inh; carboxyfluorescein RNA aptamer beads, flow cytometry quenching; hits give low values; fluorescence response vs DMSO, % at 10 µM; 360 tested, under 10 active; AID 588494;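 active means response vs DMSO under 50%, meaning signal dropped by over half, treated as fluorescence quencher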;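 further: labelled aptamer on streptavidin beads without GRK2 as a quench counter-screen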
Large screens that a line does not name were inactive (follow-up assays come after a bar, where shown). A selection: hits, their analogues and other compounds. The true share with any hit is near 2.9%.

CC(=O)OC1CCC2(C)C(=CC(=O)C3C2CCC2(C)C(OC(C)=O)CCC32)C1 (stereo not drawn)	none (no result: GRK2 inh, MEKK3 PB1 HTS, MEKK2wt PB1 HTS, MEKK2 mut-MEK5)
Cc1ccccc1OP(N)(=O)Oc1ccccc1C	GRK2 inh 52.0 | GRK2 inh confirm inactive | FAM quench CP1 inactive
O=C1c2cccc3cccc(c23)C(=O)N1/N=C/c1c(O)n(-c2ccccc2)c(=O)[nH]c1=O	GRK2 inh 62.0 | GRK2 inh confirm inactive | FAM quench CP1 inactive
COC(=O)C1=C(c2cccc(C#N)c2)C[C@@H]2CC[C@H]1N2C(=O)NC1CCCCC1	none (no result: MEKK3 PB1 HTS, MEKK2wt PB1 HTS, MEKK2 mut-MEK5)
COP(=S)(OC)SCn1nnc2ccccc2c1=O	none (no result: GRK2 inh, MEKK3 PB1 HTS, MEKK2wt PB1 HTS, MEKK2 mut-MEK5)
CN1CCCC1CCOC(C)(c1ccccc1)c1ccc(Cl)cc1 (stereo not drawn)	none (no result: GRK2 inh, MEKK3 PB1 HTS, MEKK2wt PB1 HTS, MEKK2 mut-MEK5)
O=c1c2ccccc2nc(/C=C\c2ccccc2[N+](=O)[O-])n1-c1ccccc1O	GRK2 inh 45.0 | GRK2 inh confirm inactive | FAM quench CP1 inactive
Cc1ccc(OCCn2cccc2/C=C2/C(=O)NC(=O)N(Cc3ccco3)C2=O)cc1	none | GRK2 inh confirm inactive | FAM quench CP1 inactive
CCOC(=O)C1CCN(/C=C2/C(=O)NC(=O)N(Cc3ccco3)C2=O)CC1	GRK2 inh 82.0 | GRK2 inh confirm inactive | FAM quench CP1 inactive
CC(=O)N(C)C1=Nc2ccc(Cl)cc2C(c2ccccc2)=[N+]([O-])C1	none (no result: GRK2 inh, MEKK3 PB1 HTS, MEKK2wt PB1 HTS, MEKK2 mut-MEK5)
Cc1cc(C)cc(NC(=O)CCNC(=O)N2C[C@H]3C[C@@H](C2)c2cccc(=O)n2C3)c1	none
COC(=O)C1=C(c2c(C)noc2C)C[C@@H]2CC[C@H]1N2C(=O)NCCO	GRK2 inh 75.0 (no result: MEKK3 PB1 HTS, MEKK2wt PB1 HTS, MEKK2 mut-MEK5) | GRK2 inh confirm inactive | FAM quench CP1 inactive
C=C1C(=O)OC2CC(C)C3C=CC(=O)C3(C)C(O)C12 (stereo not drawn)	none (no result: GRK2 inh, MEKK3 PB1 HTS, MEKK2wt PB1 HTS, MEKK2 mut-MEK5)
Cc1cc(/C=C2\C(=O)NC(=O)N(Cc3ccccc3Cl)C2=O)c(C)n1-c1ccc(C(=O)O)cc1	GRK2 inh 77.0 | GRK2 inh confirm inactive | FAM quench CP1 inactive
COC(=O)C1=C(c2cccc(OCc3ccccc3)c2)C[C@@H]2CC[C@H]1N2C(=O)NCCc1ccc(F)cc1	GRK2 inh 98.0 (no result: MEKK3 PB1 HTS, MEKK2wt PB1 HTS, MEKK2 mut-MEK5) | GRK2 inh confirm inactive | FAM quench CP1 inactive
CCC1CO/C(=C(\C(Cl)=C(Cl)Cl)[N+](=O)[O-])N1Cc1ccc(Cl)nc1 (stereo not drawn)	none
O=C1NC(=O)N(Cc2ccco2)C(=O)/C1=C/C=C/c1ccco1	B2AR ag 84.9 | GRK2 inh confirm inactive | FAM quench CP1 inactive
COC(=O)C1=C(c2ccc(F)cc2OCc2ccccc2)C[C@@H]2CC[C@H]1N2C(=O)NC1Cc2ccccc2C1	none (no result: MEKK3 PB1 HTS, MEKK2wt PB1 HTS, MEKK2 mut-MEK5)
C=CCC1(CCCCC)C(=O)NC(=S)NC1=O	none (no result: GRK2 inh, MEKK3 PB1 HTS, MEKK2wt PB1 HTS, MEKK2 mut-MEK5)
CC(C)CNc1c2c(nc3ccccc13)CCC2	none | GRK2 confirm 2 inactive | FAM quench SP inactive
CCc1ccc(N2C(=O)NC(=O)/C(=C\c3cc(C)n(-c4cc(C(=O)O)cc(C(=O)O)c4)c3C)C2=O)cc1	GRK2 inh 58.0 | GRK2 inh confirm inactive | FAM quench CP1 inactive
O=C1NC(=S)N(c2ccc(F)cc2)C(=O)/C1=C\c1ccoc1	none (no result: GRK2 inh)
O=C1NC(=O)C(=Cc2ccc(-c3ccc(S(=O)(=O)N4CCOCC4)cc3)o2)C(=O)N1	none

Source: PubChem (NMMLSC)
